The results in this text go back to paper PMC11006913.

Substitutions are numbered along the chain they refer to.

Holding throughout (experiment): PBM; 200 nM protein, PBS
Common to all, as to conditions: dsDNA, one strand shown

In assay [1] the target is HOXB4 (Homo sapiens, UniProt P17483 148-234).
In assay [2] the target is HOXA4 (Homo sapiens, UniProt Q00056 201-287, W262R).
Assay [3] has as its target HOXA4 (Homo sapiens, UniProt Q00056 201-287, R217L).
The target in assay [4] is HOXB4 (Homo sapiens, UniProt P17483 148-234, V174I).
In assay [5] the target is ALX3 (Homo sapiens, UniProt O95076 139-225, N203Q).
Assay [6] deals with HOXA4 (Homo sapiens, UniProt Q00056 201-287).
Assay [7] concerns the target ALX3 (Homo sapiens, UniProt O95076 139-225).
In assay [8] the target is ALX3 (Homo sapiens, UniProt O95076 139-225, L168Q).
The target of assay [9] is ALX3 (Homo sapiens, UniProt O95076 139-225, L168V).
Assay [10] deals with HOXA4 (Homo sapiens, UniProt Q00056 201-287, W262F).
For assay [11], the target named is ALX3 (Homo sapiens, UniProt O95076 139-225, N203S).
The target in assay [12] is HOXC9 (Homo sapiens, UniProt P31274 178-260, K195R).
The target in assay [13] is HOXC9 (Homo sapiens, UniProt P31274 178-260).
Assay [14] deals with HOXC9 (Homo sapiens, UniProt P31274 178-260, R193K).
For assay [15], the target named is HOXC9 (Homo sapiens, UniProt P31274 178-260, R222W).
Assay [16] concerns the target HOXA7 (Homo sapiens, UniProt P31268 116-202).
For assay [17], the target named is VAX1 (Homo sapiens, UniProt Q5SQQ9 86-172).
The target in assay [18] is VAX1 (Homo sapiens, UniProt Q5SQQ9 86-172, T142I).
Assay [19] concerns the target HOXA7 (Homo sapiens, UniProt P31268 116-202, W177C).
Assay [20] deals with VAX1 (Homo sapiens, UniProt Q5SQQ9 86-172, K157R).
Assay [21] deals with HOXA2 (Homo sapiens, UniProt O43364 129-215, R185T).
In assay [22] the target is HOXA2 (Homo sapiens, UniProt O43364 129-215, R185K).
Assay [23] addresses HOXA2 (Homo sapiens, UniProt O43364 129-215, Y150S).
Assay [24] addresses HOXA2 (Homo sapiens, UniProt O43364 129-215).
Assay [25] deals with T1, PAX4 (Homo sapiens, UniProt O43316 9-242, R200K).
T1 sequence: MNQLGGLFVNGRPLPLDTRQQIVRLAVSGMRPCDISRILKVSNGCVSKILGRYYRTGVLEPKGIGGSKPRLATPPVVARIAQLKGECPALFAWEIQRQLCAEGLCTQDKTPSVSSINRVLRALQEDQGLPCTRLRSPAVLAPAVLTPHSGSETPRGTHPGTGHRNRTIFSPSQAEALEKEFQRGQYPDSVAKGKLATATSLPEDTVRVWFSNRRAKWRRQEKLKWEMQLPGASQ

The target of assay [26] is T2, PAX4 (Homo sapiens, UniProt O43316 9-242).
T2 sequence: T1 sequence with K192R

In assay [27] the target is MSX2 (Homo sapiens, UniProt P35548 130-214, R199I).
The target of assay [28] is T3, PAX4 (Homo sapiens, UniProt O43316 9-242, R200Q).
T3 sequence: T1 sequence with K192Q

The target of assay [29] is T4, PAX4 (Homo sapiens, UniProt O43316 9-242, F177V).
T4 sequence: T1 sequence with F169V, K192R

The target of assay [30] is MSX2 (Homo sapiens, UniProt P35548 130-214).
The target of assay [31] is T5, PAX4 (Homo sapiens, UniProt O43316 9-242, F177Y).
T5 sequence: T1 sequence with F169Y, K192R

Assay [32] has as its target MSX2 (Homo sapiens, UniProt P35548 130-214, F161Y).
Assay [33] concerns the target T6, PAX4 (Homo sapiens, UniProt O43316 9-242, R227W).
T6 sequence: T1 sequence with K192R, R219W

Assay [34] addresses ALX4 (Homo sapiens, UniProt Q9H161 200-286).
Assay [35] concerns the target ALX4 (Homo sapiens, UniProt Q9H161 200-286, Q225E).

VAX1 (Homo sapiens, UniProt Q5SQQ9 86-172), sequence (Q5SQQ9 86-172): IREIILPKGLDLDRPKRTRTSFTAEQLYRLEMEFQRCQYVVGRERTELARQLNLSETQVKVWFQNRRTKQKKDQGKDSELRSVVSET
HOXB4 (Homo sapiens, UniProt P17483 148-234), sequence (P17483 148-234): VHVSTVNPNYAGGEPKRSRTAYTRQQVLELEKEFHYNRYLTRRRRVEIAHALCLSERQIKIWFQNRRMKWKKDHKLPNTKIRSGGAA
HOXB4 (Homo sapiens, UniProt P17483 148-234, V174I), sequence (P17483 148-234 V174I): as the sequence (P17483 148-234) above, with V27I counted along it
HOXA4 (Homo sapiens, UniProt Q00056 201-287, W262F), sequence (Q00056 201-287 W262F): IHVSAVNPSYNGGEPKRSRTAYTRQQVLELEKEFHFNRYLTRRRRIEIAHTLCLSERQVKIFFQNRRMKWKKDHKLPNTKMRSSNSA
VAX1 (Homo sapiens, UniProt Q5SQQ9 86-172, K157R), sequence (Q5SQQ9 86-172 K157R): as the sequence (Q5SQQ9 86-172) above, with K72R counted along it
VAX1 (Homo sapiens, UniProt Q5SQQ9 86-172, T142I), sequence (Q5SQQ9 86-172 T142I): as the sequence (Q5SQQ9 86-172) above, with T57I counted along it
HOXA4 (Homo sapiens, UniProt Q00056 201-287), sequence (Q00056 201-287): as the sequence (Q00056 201-287 W262F) above, with F62W counted along it
HOXA4 (Homo sapiens, UniProt Q00056 201-287, W262R), sequence (Q00056 201-287 W262R): as the sequence (Q00056 201-287 W262F) above, with F62R counted along it
HOXA4 (Homo sapiens, UniProt Q00056 201-287, R217L), sequence (Q00056 201-287 R217L): as the sequence (Q00056 201-287 W262F) above, with R17L, F62W counted along it
ALX3 (Homo sapiens, UniProt O95076 139-225, N203Q), sequence (O95076 139-225 N203Q): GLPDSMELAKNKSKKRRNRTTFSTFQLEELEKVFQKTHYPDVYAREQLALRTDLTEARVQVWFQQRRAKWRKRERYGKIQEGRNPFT
HOXA2 (Homo sapiens, UniProt O43364 129-215, R185K), sequence (O43364 129-215 R185K): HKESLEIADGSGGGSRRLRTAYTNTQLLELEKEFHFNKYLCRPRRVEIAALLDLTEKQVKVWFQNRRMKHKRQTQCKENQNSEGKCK
ALX3 (Homo sapiens, UniProt O95076 139-225, N203S), sequence (O95076 139-225 N203S): as the sequence (O95076 139-225 N203Q) above, with Q65S counted along it
HOXA2 (Homo sapiens, UniProt O43364 129-215), sequence (O43364 129-215): as the sequence (O43364 129-215 R185K) above, with K57R counted along it
ALX3 (Homo sapiens, UniProt O95076 139-225), sequence (O95076 139-225): as the sequence (O95076 139-225 N203Q) above, with Q65N counted along it
HOXA2 (Homo sapiens, UniProt O43364 129-215, R185T), sequence (O43364 129-215 R185T): as the sequence (O43364 129-215 R185K) above, with K57T counted along it
HOXA2 (Homo sapiens, UniProt O43364 129-215, Y150S), sequence (O43364 129-215 Y150S): as the sequence (O43364 129-215 R185K) above, with Y22S, K57R counted along it
ALX3 (Homo sapiens, UniProt O95076 139-225, L168V), sequence (O95076 139-225 L168V): as the sequence (O95076 139-225 N203Q) above, with L30V, Q65N counted along it
ALX3 (Homo sapiens, UniProt O95076 139-225, L168Q), sequence (O95076 139-225 L168Q): as the sequence (O95076 139-225 N203Q) above, with L30Q, Q65N counted along it
ALX4 (Homo sapiens, UniProt Q9H161 200-286), sequence (Q9H161 200-286): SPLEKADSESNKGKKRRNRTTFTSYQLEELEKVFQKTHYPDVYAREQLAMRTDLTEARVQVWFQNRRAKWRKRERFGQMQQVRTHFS
HOXC9 (Homo sapiens, UniProt P31274 178-260, R222W), sequence (P31274 178-260 R222W): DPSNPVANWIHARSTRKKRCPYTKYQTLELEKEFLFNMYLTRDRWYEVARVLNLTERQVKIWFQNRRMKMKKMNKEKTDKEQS
MSX2 (Homo sapiens, UniProt P35548 130-214), sequence (P35548 130-214): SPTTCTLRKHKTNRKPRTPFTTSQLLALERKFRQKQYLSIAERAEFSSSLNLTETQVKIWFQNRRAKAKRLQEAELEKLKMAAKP
ALX4 (Homo sapiens, UniProt Q9H161 200-286, Q225E), sequence (Q9H161 200-286 Q225E): as the sequence (Q9H161 200-286) above, with Q26E counted along it
HOXC9 (Homo sapiens, UniProt P31274 178-260, R193K), sequence (P31274 178-260 R193K): as the sequence (P31274 178-260 R222W) above, with R16K, W45R counted along it
HOXA7 (Homo sapiens, UniProt P31268 116-202), sequence (P31268 116-202): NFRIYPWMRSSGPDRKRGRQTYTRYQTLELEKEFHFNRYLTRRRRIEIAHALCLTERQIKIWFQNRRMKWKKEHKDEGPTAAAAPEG
HOXC9 (Homo sapiens, UniProt P31274 178-260), sequence (P31274 178-260): as the sequence (P31274 178-260 R222W) above, with W45R counted along it
MSX2 (Homo sapiens, UniProt P35548 130-214, F161Y), sequence (P35548 130-214 F161Y): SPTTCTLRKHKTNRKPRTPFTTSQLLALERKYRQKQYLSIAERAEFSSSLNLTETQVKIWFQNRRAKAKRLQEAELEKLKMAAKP
MSX2 (Homo sapiens, UniProt P35548 130-214, R199I), sequence (P35548 130-214 R199I): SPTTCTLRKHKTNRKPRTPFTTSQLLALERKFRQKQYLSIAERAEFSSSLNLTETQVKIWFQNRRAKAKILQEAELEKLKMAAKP
HOXC9 (Homo sapiens, UniProt P31274 178-260, K195R), sequence (P31274 178-260 K195R): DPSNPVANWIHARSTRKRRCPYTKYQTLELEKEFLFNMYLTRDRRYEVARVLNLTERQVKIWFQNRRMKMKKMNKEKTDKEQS
HOXA7 (Homo sapiens, UniProt P31268 116-202, W177C), sequence (P31268 116-202 W177C): as the sequence (P31268 116-202) above, with W62C counted along it

Regarding CAGGCCCC, the binding signal is 7.68 upbm affinity estimate (log intensity, higher = more binding, comparable within an allelic series) in the assay with HOXB4 [1]; 9.66 upbm affinity estimate (log intensity, higher = more binding, comparable within an allelic series) with HOXA4 [2]; 9.56 upbm affinity estimate (log intensity, higher = more binding, comparable within an allelic series) with HOXA4 [3]; 7.6 upbm affinity estimate (log intensity, higher = more binding, comparable within an allelic series) with HOXB4 [4]; 7.7 upbm affinity estimate (log intensity, higher = more binding, comparable within an allelic series) with ALX3 [5]; 9.7 upbm affinity estimate (log intensity, higher = more binding, comparable within an allelic series) in the assay with HOXA4 [6]. Further, the binding signal with ALX3 [7] was 7.63 upbm affinity estimate (log intensity, higher = more binding, comparable within an allelic series); with ALX3 [8], 7.69 upbm affinity estimate (log intensity, higher = more binding, comparable within an allelic series); with ALX3 [9], 7.7 upbm affinity estimate (log intensity, higher = more binding, comparable within an allelic series); with HOXA4 [10] it was 9.81 upbm affinity estimate (log intensity, higher = more binding, comparable within an allelic series); with ALX3 [11] it was 7.69 upbm affinity estimate (log intensity, higher = more binding, comparable within an allelic series).
On to CCTACCGC, for which the binding signal in the assay with HOXB4 [1] is 7.61 upbm affinity estimate (log intensity, higher = more binding, comparable within an allelic series); with HOXC9 [12], 9.66 upbm affinity estimate (log intensity, higher = more binding, comparable within an allelic series); with HOXB4 [4], 7.56 upbm affinity estimate (log intensity, higher = more binding, comparable within an allelic series); with HOXC9 [13] it was 9.63 upbm affinity estimate (log intensity, higher = more binding, comparable within an allelic series); in the assay with HOXC9 [14], 9.56 upbm affinity estimate (log intensity, higher = more binding, comparable within an allelic series); with HOXC9 [15] it was 9.71 upbm affinity estimate (log intensity, higher = more binding, comparable within an allelic series).
With CAGACCCC, the binding signal was 7.56 upbm affinity estimate (log intensity, higher = more binding, comparable within an allelic series) with HOXB4 [1]; 8.69 upbm affinity estimate (log intensity, higher = more binding, comparable within an allelic series) with HOXA7 [16]; 7.7 upbm affinity estimate (log intensity, higher = more binding, comparable within an allelic series) in the assay with HOXB4 [4]; 7.73 upbm affinity estimate (log intensity, higher = more binding, comparable within an allelic series) in the assay with ALX3 [5]; 7.61 upbm affinity estimate (log intensity, higher = more binding, comparable within an allelic series) with ALX3 [7]; 6.95 upbm affinity estimate (log intensity, higher = more binding, comparable within an allelic series) with VAX1 [17]. Besides, the binding signal with ALX3 [8] is 7.69 upbm affinity estimate (log intensity, higher = more binding, comparable within an allelic series); with ALX3 [9] it was 7.66 upbm affinity estimate (log intensity, higher = more binding, comparable within an allelic series); with VAX1 [18] it was 7.15 upbm affinity estimate (log intensity, higher = more binding, comparable within an allelic series); with HOXA7 [19], 8.53 upbm affinity estimate (log intensity, higher = more binding, comparable within an allelic series); with ALX3 [11], 7.74 upbm affinity estimate (log intensity, higher = more binding, comparable within an allelic series); with VAX1 [20] it was 6.94 upbm affinity estimate (log intensity, higher = more binding, comparable within an allelic series).
For the sequence GGTAATGA, the binding signal was 12.9 upbm affinity estimate (log intensity, higher = more binding, comparable within an allelic series) with HOXB4 [1]; 10.4 upbm affinity estimate (log intensity, higher = more binding, comparable within an allelic series) with HOXA4 [2]; 12.1 upbm affinity estimate (log intensity, higher = more binding, comparable within an allelic series) in the assay with HOXA2 [21]; 11.9 upbm affinity estimate (log intensity, higher = more binding, comparable within an allelic series) with HOXA4 [3]; 13.6 upbm affinity estimate (log intensity, higher = more binding, comparable within an allelic series) with HOXB4 [4]; 13 upbm affinity estimate (log intensity, higher = more binding, comparable within an allelic series) in the assay with HOXA2 [22]. The binding signal in the assay with HOXA4 [6] is 13.5 upbm affinity estimate (log intensity, higher = more binding, comparable within an allelic series); with VAX1 [17], 12.8 upbm affinity estimate (log intensity, higher = more binding, comparable within an allelic series); in the assay with VAX1 [18], 12.6 upbm affinity estimate (log intensity, higher = more binding, comparable within an allelic series); in the assay with HOXA2 [23] it was 10.8 upbm affinity estimate (log intensity, higher = more binding, comparable within an allelic series); with HOXA4 [10] it was 11.2 upbm affinity estimate (log intensity, higher = more binding, comparable within an allelic series); in the assay with HOXA2 [24] it was 12.1 upbm affinity estimate (log intensity, higher = more binding, comparable within an allelic series). Further, the binding signal with VAX1 [20] was 12.5 upbm affinity estimate (log intensity, higher = more binding, comparable within an allelic series).
On to CGGGCTTC, for which the binding signal in the assay with HOXB4 [1] was 7.22 upbm affinity estimate (log intensity, higher = more binding, comparable within an allelic series); with HOXA4 [2], 9.75 upbm affinity estimate (log intensity, higher = more binding, comparable within an allelic series); with PAX4 [25], 9.13 upbm affinity estimate (log intensity, higher = more binding, comparable within an allelic series); with PAX4 [26], 8.97 upbm affinity estimate (log intensity, higher = more binding, comparable within an allelic series); with HOXA4 [3], 9.66 upbm affinity estimate (log intensity, higher = more binding, comparable within an allelic series); in the assay with HOXB4 [4], 7.19 upbm affinity estimate (log intensity, higher = more binding, comparable within an allelic series). Also, the binding signal in the assay with MSX2 [27] is 9.39 upbm affinity estimate (log intensity, higher = more binding, comparable within an allelic series); with PAX4 [28], 9.21 upbm affinity estimate (log intensity, higher = more binding, comparable within an allelic series); with PAX4 [29], 9.17 upbm affinity estimate (log intensity, higher = more binding, comparable within an allelic series); with HOXA4 [6], 9.6 upbm affinity estimate (log intensity, higher = more binding, comparable within an allelic series); in the assay with MSX2 [30], 9.32 upbm affinity estimate (log intensity, higher = more binding, comparable within an allelic series); with PAX4 [31], 9.09 upbm affinity estimate (log intensity, higher = more binding, comparable within an allelic series). In addition, the binding signal with MSX2 [32] was 9.35 upbm affinity estimate (log intensity, higher = more binding, comparable within an allelic series); with PAX4 [33], 9.24 upbm affinity estimate (log intensity, higher = more binding, comparable within an allelic series); with HOXA4 [10], 9.77 upbm affinity estimate (log intensity, higher = more binding, comparable within an allelic series).
With ACCTCTCG, the binding signal with HOXB4 [1] is 7.54 upbm affinity estimate (log intensity, higher = more binding, comparable within an allelic series); in the assay with HOXA4 [2] it was 9.8 upbm affinity estimate (log intensity, higher = more binding, comparable within an allelic series); in the assay with HOXA4 [3], 9.73 upbm affinity estimate (log intensity, higher = more binding, comparable within an allelic series); with HOXB4 [4] it was 7.48 upbm affinity estimate (log intensity, higher = more binding, comparable within an allelic series); with HOXA4 [6] it was 9.69 upbm affinity estimate (log intensity, higher = more binding, comparable within an allelic series); in the assay with HOXA4 [10], 9.82 upbm affinity estimate (log intensity, higher = more binding, comparable within an allelic series).
For the sequence GATAATGA, the binding signal with HOXB4 [1] is 13.1 upbm affinity estimate (log intensity, higher = more binding, comparable within an allelic series); in the assay with HOXA4 [2], 10.7 upbm affinity estimate (log intensity, higher = more binding, comparable within an allelic series); with ALX4 [34], 12.7 upbm affinity estimate (log intensity, higher = more binding, comparable within an allelic series); in the assay with PAX4 [25], 11.2 upbm affinity estimate (log intensity, higher = more binding, comparable within an allelic series); with PAX4 [26], 11.4 upbm affinity estimate (log intensity, higher = more binding, comparable within an allelic series); in the assay with ALX4 [35], 11.2 upbm affinity estimate (log intensity, higher = more binding, comparable within an allelic series). The binding signal was 12.6 upbm affinity estimate (log intensity, higher = more binding, comparable within an allelic series) with HOXA2 [21]; 12.3 upbm affinity estimate (log intensity, higher = more binding, comparable within an allelic series) with HOXA4 [3]; 13.7 upbm affinity estimate (log intensity, higher = more binding, comparable within an allelic series) with HOXB4 [4]; 11.2 upbm affinity estimate (log intensity, higher = more binding, comparable within an allelic series) with PAX4 [28]; 13.3 upbm affinity estimate (log intensity, higher = more binding, comparable within an allelic series) in the assay with HOXA2 [22]; 10.3 upbm affinity estimate (log intensity, higher = more binding, comparable within an allelic series) with PAX4 [29]. The binding signal is 13.9 upbm affinity estimate (log intensity, higher = more binding, comparable within an allelic series) with HOXA4 [6]; 12.9 upbm affinity estimate (log intensity, higher = more binding, comparable within an allelic series) with VAX1 [17]; 12.7 upbm affinity estimate (log intensity, higher = more binding, comparable within an allelic series) in the assay with VAX1 [18]; 10.6 upbm affinity estimate (log intensity, higher = more binding, comparable within an allelic series) with PAX4 [33]; 10.9 upbm affinity estimate (log intensity, higher = more binding, comparable within an allelic series) in the assay with HOXA2 [23]; 11.6 upbm affinity estimate (log intensity, higher = more binding, comparable within an allelic series) in the assay with HOXA4 [10]. Besides, the binding signal with HOXA2 [24] was 12.3 upbm affinity estimate (log intensity, higher = more binding, comparable within an allelic series); with VAX1 [20], 12.5 upbm affinity estimate (log intensity, higher = more binding, comparable within an allelic series).
